# PubChem BioAssay (Tox21)
# Where “and” joins values, the source holds several entries; their conditions need not be identical. Identical values can stand only once. Results filed as inconclusive are left out. Where a call stands in place of a potency, no number is given. Calls of active or inactive are those of the source. Calls follow the shape of the dose curve; as a rule, active = well fitted cell-killing curve with a large enough effect in the repeat runs; inconclusive = weak or mixed curves, or effect the other way; inactive = no such curve, though single readings can be large or run the other way.
# Test: qHTS assay to identify small molecule antagonists of the thyroid receptor (TR) signaling pathway - cell viability counter screen (AID 743064); also: nearly all actives have a fitted effect of over 50% in size
# Conditions: GH3.TRE-Luc viability, CellTiter-Fluor, 24 h; series mostly up to 70.3 µM
# Description: National Center for Advancing Translational Sciences [NCATS]
# NIH Chemical Genomics Center [NCGC]
# U.S. Environmental Protection Agency [EPA]
# National Institutes of Environmental Health Sciences [NIEHS]
# National Toxicology Program [NTP]
# U.S. Food and Drug Administration [FDA]
# Thyroid receptor (TR), a nuclear hormone receptor, plays an important role in development, proliferation, differentiation, metabolism, brain function, and cardiovascular system. […] To profile the Tox21 10K compound library in TR signaling, a cell-based GH3-TRE-Luc assay (GH3.TRE-Luc cell line, developed by the laboratory of Dr. Albertinka J. Murk, Wageningen University) was used to measure the inhibition of TR. GH3 (rat pituitary tumor) cells stably expressing a TR activity sensor consisting of two TR response elements and a luciferase reporter gene. The cytotoxicity of the Tox21 compound library against the GH3.TRE-Luc cell line was tested in parallel by measuring the cell viability using CellTiter-Fluor assay (Promega, Madison, WI) in the same wells.
# Tox21 Assay Protocol Summary:
# GH3.TRE-Luc cells were dispensed at 1500 cells/4 uL/well into 1536-well white solid bottom plates using a Multidrop Combi dispenser (Thermo Fisher Scientific Inc., Waltham, MA). After the assay plates were incubated at 37 C for 4 hours, 23 nL of library compound or DMSO controls was transferred to the assay plates by a pintool station (Kalypsys, San Diego, CA), followed by addition of 1 ul of T3 (1 nM, final concentration in the wells) to stimulate TR transactivation. The assay plates were incubated at 37 C for 23.5 h, and then 1 uL of CellTiter-Fluor reagent (Promega, Madision, WI) of measuring cytotoxicity was added to each well using a Bioraptr Flying Reagent Dispenser (FRD) workstation (Beckman Coulter, Indianapolis, IN, USA). The plates were incubated at 37C and 5% CO2 for additional 30 min, and fluorescence intensity was measured by a ViewLux plate reader (PerkinElmer, Shelton, CT).
# Potency is read from the fitted curve at half-maximal effect.
row,Structure (SMILES),Potency
1,O=C1CCCC(=O)C1,inactive
2,CN(C(=O)c1c(O)c2ccccc2n(C)c1=O)c1ccccc1,inactive
3,FC1(F)C(F)(F)C(F)(F)C2(F)C(F)(F)C(F)(F)C(F)(F)C(F)(F)C2(F)C1(F)F (stereo not given),inactive
4,NCCc1cnc[nH]1,inactive
5,C[N+](C)(C)CCCCCC[N+](C)(C)C,inactive
6,CC(=O)CC(C)(C)C1CCCCC1,inactive
7,O=C1CCCN1C1CCCCC1,inactive
8,O=C(O)CCCl,inactive
9,CC(=O)OCC(=O)[C@@]1(O)CCC2C3CCC4=CC(=O)CC[C@]4(C)C3[C@@H](O)C[C@@]21C (stereo not given in full),inactive
10,O=c1cc(CO)occ1O,inactive
11,COC(=O)C1=C(C)NC(C)=C(C(=O)OC)C1c1ccccc1[N+](=O)[O-],48.6 µM (active)
12,CC/C=C\CC/C=C/C(OCC)OCC,inactive
13,CCOC(C)(C)C,inactive
14,OCCCC1CCCCC1,inactive
15,CCOc1ccc(C(=O)OCCN(CC)CC)cc1,inactive
16,COCCCOCCCOC,inactive
17,CCC(=O)OC(C)c1ccccc1 (stereo not given),inactive
18,CN1CCC(=C2c3ccccc3CC(=O)c3sccc32)CC1,15 µM (active)
19,CCOC(=O)CCC(C)=O,inactive
20,Cn1cc(S(C)=O)c(=O)c2ccc(F)cc21 (stereo not given),inactive

row,Structure (SMILES),Potency
1,CC(=O)CC(C)C,inactive
2,Nc1c[n+](N2CCOCC2)no1,inactive
3,NC(=O)COCCN1CCN(C(c2ccccc2)c2ccc(Cl)cc2)CC1 (stereo not given),23.7 µM (active)
4,CCCCCSCCCCC,inactive
5,CC(C)CCCC(C)N (stereo not given),inactive
6,Nc1ccc(S(=O)(=O)Nc2ccnn2-c2ccccc2)cc1,inactive
7,O=C(O)CN(CCOCCOCCN(CC(=O)O)CC(=O)O)CC(=O)O,inactive
8,CC(C)(O)C#CC(C)(C)O,inactive
9,CN(C)CCCN1c2ccccc2CCc2ccc(Cl)cc21,10.6 µM (active) and 10.9 µM (active)
10,CCCCOCCOCCOCCCC,inactive
11,NS(=O)(=O)c1cc(C(=O)O)cc(N2CCCC2)c1Oc1ccccc1,inactive
12,C=C(C)C(=O)OCCCCCCCC(C)C,inactive
13,CCCN(CCC)CCc1cccc2c1CC(=O)N2,inactive
14,CCO/C([O-])=N/c1c[n+](N2CCOCC2)no1,inactive
15,ClC(Cl)(Br)Br,inactive
16,c1cnc(N2CCN(Cc3ccc4c(c3)OCO4)CC2)nc1,inactive
17,CC(C)=CCCC(C)CC(=O)O (stereo not given),inactive
18,CC(=O)Nc1c(I)cc(I)c(C(=O)O)c1I,inactive
19,C1OCOCO1,inactive
20,COC(=O)NN,inactive
